PfHsp40 yeast = rescue of yeast from PfHsp40 toxicity, primary screen, S. cerevisiae, ATP luminescence; S. cerevisiae expressing PfHsp40, growth rescue; actives 0.68% (n = 340,000); growth rescue, % at 12.5 µM; in the data active = growth rescue above about 28%, passing the limit was not always enough;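 also: yeast W303a lacking pdr1 and pdr3 grown in galactose medium; growth measured after three days at 30 °C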
CCHF vOTU inh-1 = CCHFV vOTU protease inhibitors, primary screen, biochemical, Pep-AMC substrate, fluorescence | AID 651958, 2012 | Crimean-Congo hemorrhagic fever virus L polyprotein viral ovarian tumor (vOTU) protease … | inhibition, % at 11.5 µM | actives 0.55% (n = 370,000); also: 0% = vehicle wells with enzyme and 100% = no enzyme wells
RN4220 kill = growth inhibition of S. aureus RN4220, primary screen, OD600 | 16 h | inhibition, % (no concentration beside the values) | actives 0.33% (n = 330,000) | AID 1259311, 2017; in the data active = inhibition above about 85%;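 also: plate controls were untreated cells for no effect and reference antibiotic for full effect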
PrPC TRFRET = inhibitors of human cell surface prion protein PrPC, primary screen, cell-based, TR-FRET | Major prion protein (Homo sapiens), P04156 | TR-FRET read-out | inhibition, % at 13.8 µM | actives 0.43% (n = 370,000); in the data active = inhibition above about 24%; also: 0% = median of the test wells and 100% = reference compound wells
PrP UTR inh = inhibition of PrP 5' UTR reporter expression | cell-based PrP 5' UTR mRNA reporter, plate reader | inhibition, % (test concentration not listed) | actives 0.35% (n = 340,000) | AID 488862, 2010; in the data active = inhibition above about 52%; also: 0 = median of the neutral control wells
Sa ugtP lethal = growth inhibition of ugtP-null S. aureus, primary screen, RN4220 ugtP deletion, OD600; 16 h; growth inhibition, % (no concentration beside the values); actives 0.54% (n = 330,000); AID 1259309, 2017; in the data active = growth inhibition above about 68%;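 also: plate controls were untreated wells for no effect and antibiotic for full effect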
CCHF vOTU inh-2 = CCHFV vOTU protease inhibitors, confirmation, biochemical, Pep-AMC substrate, fluorescence; shares compounds with CCHF vOTU inh-1; actives 17% (n = 1,900); inhibition, % at 11.5 µM; Recombinant CCHFV vOTU; AID 686976, 2013
Active calls of the source: *; / = no result given. Only some compounds are listed: those with a hit (about 2.1% of all), similar ones and a draw of the others. Rule as the data show it, unless noted: active = inhibition above about 30%; inactive = the rest.

SMILES | PfHsp40 yeast | CCHF vOTU inh-1 | RN4220 kill | PrPC TRFRET | PrP UTR inh | Sa ugtP lethal | CCHF vOTU inh-2
Cc1[nH]c2ccccc2c1/C=N/Nc1nncn1N | -0.8 | 113.1* | / | 5.2 | -13.6 | / | -0.7
O=C(O)CN1C(=O)/C(=C\c2cc(Br)ccc2OCc2ccc([N+](=O)[O-])cc2)SC1=S | 4.5 | 32.3* | -4.4 | -13.6 | -2.0 | -12.6 | 19.4
COc1ccc(C2C3C(=O)N(C(C)(C)C)C(=O)C3[C@]3(CC(C)C)C(=O)N(c4cccc(F)c4)C(=O)N23)cc1 (stereo partly drawn) | / | / | 4.1 | / | / | 2.6 | /
CCOc1ccc(N=Cc2ccc([N+](=O)[O-])cc2)c(O)c1 | / | 35.2* | / | -3.5 | / | / | -2.7
CCCCCCC[n+]1ccc(-c2cc[n+](CCCCCCC)cc2)cc1 | -0.4 | -24.2 | 7.7 | -61.6 | -42.1 | 0.0 | /
Cc1cc(N2CCNC[C@@H]2C)ccc1N1CC[C@@H](O)C1 | / | 17.0 | / | -3.2 | / | / | /
CCn1nc(/C=C/c2ccccc2)nc2c(=O)n(C)c(=O)nc1-2 | 275.9* | 124.3* | 97.6* | -20.2 | -43.3 | 98.9* | 106.8*
COC(=O)C1=COC(C)C2CN3CC[C@@]4(C(=O)Nc5ccccc54)C3CC12 (stereo partly drawn) | / | / | 6.3 | / | / | 3.8 | /
C=CC[C@@H](CC(=O)N(CCO)Cc1ccccc1)C(=O)N[C@@H](COC(=O)[C@@H](CC=C)CC(=O)OC(C)(C)C)Cc1c[nH]c2ccccc12 | 3.9 | 39.9* | / | 5.2 | -1.2 | / | 11.6
O=c1c2ccccc2nc(-c2ccc(Cl)c(Cl)c2)n1O | 1.3 | 4.2 | 64.8 | -4.3 | 1.8 | 41.3 | /
Cc1cc(Br)cn2c(Cc3ccccc3C(F)(F)F)c(-c3ccco3)nc12 | / | 30.2* | / | 19.6 | / | / | 10.8
CC(=O)[C@@H]1[C@@H]2C(=O)N(Cc3ccccc3)C(=O)[C@@H]2C2c3ccccc3C=CN21 (stereo partly drawn) | 0.3 | 64.0* | 6.6 | -2.8 | -28.9 | -0.3 | 32.9*
COc1ccc(-c2sc3ccccc3c2/C=C/c2ccc(OC)c(OC)c2)cc1 | -0.6 | -11.5 | / | -4.4 | -14.6 | / | /
O=C(NN=Cc1c(F)c(F)c(F)c(F)c1F)c1ccc(-c2ccccc2)cc1 | / | / | 2.9 | / | / | 2.8 | /
Cc1ccc(S(=O)(=O)N2CCN(CC(O)c3ccccc3)CC2)cc1 (stereo not drawn) | 0.6 | -5.4 | 0.9 | 7.6 | -6.9 | 2.4 | /
CCc1nnc(N/N=C/c2ccc(O)c(OC)c2)n1N | -0.6 | 77.3* | / | 0.8 | -4.7 | / | -1.9
Cc1cccc(NC2=C(NCCO)C(=O)c3ccccc3C2=O)c1 | -0.1 | 53.8* | 19.1 | -21.7 | -8.2 | 5.3 | 15.7
COC(=O)c1nn(-c2ccc3c(c2)OCO3)cc1O | -0.1 | -22.6 | -0.2 | 10.2 | -68.0 | -10.3 | /
CCOc1ccc(Nc2ccc(N)c(S(=O)(=O)O)c2)cc1 | 3.0 | 29.6* | 13.8 | -11.7 | -22.3 | -7.6 | 8.0
O=C(COC(=O)c1ccc([N+](=O)[O-])s1)c1ccc[nH]1 | -0.4 | 58.3* | / | -18.8 | -18.0 | / | 49.5*
O=C(CSc1nnc(-c2ccccc2)n1Cc1ccco1)Nc1ccc(OCc2ccccc2)cc1 | / | 31.7* | / | 11.9 | / | / | -6.5
COc1cccc(N2CCN(c3nc(C)c(C)c(=O)[nH]3)CC2)c1 | 0.6 | -6.9 | 0.5 | 9.9 | -39.9 | 9.1 | /
CC(=O)CSc1ncnc2sc3c(c12)CCC3 | 1.0 | 1.8 | 5.1 | 12.1 | 10.0 | 3.9 | /
Cc1[nH]n(-c2ccccc2)c(=O)c1C(c1cccc([N+](=O)[O-])c1)c1c(C)[nH]n(-c2ccccc2)c1=O | 0.7 | 40.6* | -2.0 | -8.2 | -27.8 | 10.2 | -13.0
Cc1ccc(N2C(=O)[C@@H]3[C@H](C2=O)C2c4ccccc4C=CN2[C@@H]3C(=O)c2ccco2)cc1 (stereo partly drawn) | -0.2 | 77.7* | / | -3.8 | 5.6 | / | 101.3*
C=CC[C@@H](CC(=O)N(CCO)Cc1ccccc1)C(=O)N[C@H](COC(=O)[C@@H](CC=C)CC(=O)OC(C)(C)C)c1ccccc1 | 15.5 | 31.6* | / | -2.6 | -11.7 | / | 8.5

Bioassay records as filed in PubChem.
